Data taken from PubChem BioAssay AID1159580 (chemical genetic matrix, 2015).
The campaign covered roughly 5,500 compounds. About 2,000 (36%) were called active. Roughly 18% stayed inconclusive and do not appear here. No stated cut-off is given here; in the data, active means normalized growth mostly below about 0.91 (no sharp cut-off); inconclusive means no clear call, values can overlap the other calls; inactive means mostly above about 0.92. This is one part of the list.

Assay: chemical genetic growth profiling, strain panel (AID 1159580);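 further: tested at 20 µM; growth read once vehicle control cultures reached saturation at 30 °C; 1 = growth at the plate median or of vehicle wells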
Conditions: S. cerevisiae deletion strains, growth OD
[1] = locus YDL101C, strain DUN1, stronger effect = lower value
[2] = locus YHR030C, strain SLT2, stronger effect = lower value

Measured: normalized growth

Cc1ccc(C)n1-c1ccc(C(=O)NNS(=O)(=O)c2ccc(Cl)cc2)cc1
active: locus YPL241C, strain CIN2, stronger effect = lower value 1.14 [resistant]
inactive: locus YAL013W, strain DEP1, stronger effect = lower value 1.01 | locus YBR229C, strain ROT2, stronger effect = lower value 1.01 | [1] 1.04 | locus YDR150W, strain NUM1, stronger effect = lower value 0.991 | locus YEL061C, strain CIN8, stronger effect = lower value 1.01 | locus YGR078C, strain PAC10, stronger effect = lower value 1.01 | [2] 0.955 | locus YHR087W, strain rtc3, stronger effect = lower value 1.01 | locus YJL187C, strain SWE1, stronger effect = lower value 1.02 | locus YJR043C, strain POL32, stronger effect = lower value 0.999 | locus YJR075W, strain HOC1, stronger effect = lower value 0.995 | locus YKL190W, strain CNB1, stronger effect = lower value 0.978 | locus YLR039C, strain RIC1, stronger effect = lower value 0.985 | locus YLR058C, strain SHM2 (second series), stronger effect = lower value 1 | locus YLR085C, strain ARP6, stronger effect = lower value 0.962 | locus YLR262C, strain YPT6, stronger effect = lower value 0.98 | locus YML094W, strain GIM5, stronger effect = lower value 1.1 | locus YMR219W, strain ESC1, stronger effect = lower value 1 | locus YMR263W, strain SAP30, stronger effect = lower value 1 | locus YMR307W, strain GAS1, stronger effect = lower value 0.979 | locus YNL153C, strain GIM3, stronger effect = lower value 1.01 | locus YNL298W, strain CLA4 (second series), stronger effect = lower value 0.945 | locus YNL322C, strain KRE1, stronger effect = lower value 1 | locus YNR030W, strain Alg12, stronger effect = lower value 0.993 | locus YOL006C, strain TOP1, stronger effect = lower value 1.03 | locus YPL055C, strain LGE1, stronger effect = lower value 1.01 | locus YPR135W, strain CTF4, stronger effect = lower value 0.946

Cc1cc(C(=O)NNS(=O)(=O)c2ccc(F)c(Cl)c2)nn1-c1c(Cl)cc(Cl)cc1Cl
inactive: locus YAR019C, strain CDC15, stronger effect = lower value 0.978 | locus YBL105C, strain PKC1, stronger effect = lower value 0.979 | locus YBR135W, strain CKS1, stronger effect = lower value 0.985 | locus YBR136W, strain MEC1, stronger effect = lower value 0.987 | locus YBR160W, strain CDC28, stronger effect = lower value 0.98 | locus YDL017W, strain CDC7, stronger effect = lower value 0.985 | locus YDL028C, strain MPS1, stronger effect = lower value 0.985 | [1] 0.975 | locus YDL108W, strain KIN28, stronger effect = lower value 0.99 | locus YDL132W, strain cdc53, stronger effect = lower value 0.974 | locus YDL214C, strain PRR2, stronger effect = lower value 1.04 | locus YDR052C, strain DBF4, stronger effect = lower value 0.987 | locus YDR054C, strain cdc34, stronger effect = lower value 0.983 | locus YDR226W, strain ADK1, stronger effect = lower value 0.98 | locus YDR477W, strain SNF1, stronger effect = lower value 1.03 | locus YER123W, strain YCK3, stronger effect = lower value 1.04 | locus YER133W, strain GLC7, stronger effect = lower value 1.04 | locus YFL009W, strain cdc4, stronger effect = lower value 0.982 | locus YFL029C, strain CAK1, stronger effect = lower value 0.988 | locus YFR003C, strain YPI1, stronger effect = lower value 0.981 | locus YFR019W, strain FAB1, stronger effect = lower value 1.02 | locus YFR028C, strain CDC14, stronger effect = lower value 0.979 | locus YGR040W, strain KSS1, stronger effect = lower value 1.03 | locus YGR052W, strain FMP48, stronger effect = lower value 1.1 | locus YGR092W, strain DBF2, stronger effect = lower value 1.02 | [2] 1.09 | locus YHR079C, strain IRE1, stronger effect = lower value 1.05 | locus YHR082C, strain KSP1, stronger effect = lower value 1.11 | locus YHR205W, strain SCH9, stronger effect = lower value 1.04 | locus YIL147C, strain SLN1, stronger effect = lower value 0.99 | locus YJL095W, strain BCK1, stronger effect = lower value 1.07 | locus YJL128C, strain PBS2, stronger effect = lower value 0.905 | locus YJL157C, strain FAR1, stronger effect = lower value 1.03 | locus YJR016C, strain ILV3, stronger effect = lower value 0.982 | locus YJR066W, strain TOR1 (second series), stronger effect = lower value 1.05 | locus YJR066W, strain TOR1, stronger effect = lower value 1.02 | locus YKL048C, strain ELM1, stronger effect = lower value 1.01 | locus YKL067W, strain YNK1, stronger effect = lower value 1.03 | locus YKL101W, strain HSL1, stronger effect = lower value 1.02 | locus YKL193C, strain SDS22, stronger effect = lower value 0.996 | locus YKL203C, strain TOR2, stronger effect = lower value 1.13 | locus YLR113W, strain HOG1, stronger effect = lower value 1.06 | locus YLR133W, strain CKI1, stronger effect = lower value 1.02 | locus YLR403W, strain SFP1, stronger effect = lower value 1.06 | locus YML070W, strain DAK1, stronger effect = lower value 1.03 | locus YMR001C, strain CDC5, stronger effect = lower value 0.993 | locus YMR205C, strain PFK2 (second series), stronger effect = lower value 1.03 | locus YMR277W, strain FCP1, stronger effect = lower value 0.978 | locus YNL006W, strain LST8, stronger effect = lower value 0.994 | locus YNL020C, strain ARK1, stronger effect = lower value 1.03 | locus YNL161W, strain CBK1, stronger effect = lower value 0.988 | locus YNL183C, strain NPR1, stronger effect = lower value 1.13 | locus YNL207W, strain RIO2, stronger effect = lower value 0.986 | locus YNL222W, strain SSU72, stronger effect = lower value 0.99 | locus YNL307C, strain MCK1 (second series), stronger effect = lower value 1.04 | locus YOL078W, strain AVO1, stronger effect = lower value 0.99 | locus YOL136C, strain PFK27, stronger effect = lower value 1.04 | locus YOR061W, strain CKA2, stronger effect = lower value 1.03 | locus YOR119C, strain RIO1, stronger effect = lower value 1.08 | locus YOR231W, strain MKK1, stronger effect = lower value 1.03 | locus YOR329C, strain SCD5, stronger effect = lower value 0.985 | locus YPL031C, strain PHO85, stronger effect = lower value 1.04 | locus YPL153C, strain RAD53, stronger effect = lower value 1.03 | locus YPL204W, strain HRR25, stronger effect = lower value 1.04 | locus YPL209C, strain IPL1, stronger effect = lower value 0.987 | locus YPL256C, strain CLN2, stronger effect = lower value 1.02 | locus YPR025C, strain CCL1, stronger effect = lower value 0.981 | locus YPR106W, strain ISR1, stronger effect = lower value 0.98 | locus YPR111W, strain DBF20, stronger effect = lower value 0.964 | strain NNK1, stronger effect = lower value 0.986 | strain TSCII, stronger effect = lower value 0.995
